In PubChem BioAssay AID1851 (National Center for Advancing Translational Sciences (NCATS), 2009):
Out of some 16,000 compounds screened, about 4,000 (25%) were called active. About 26% were inconclusive and are not listed. These entries were drawn from the full list. Values without a mark were called inactive. Calls come from the whole dose curve; as a rule, active = well fitted curve in the direction sought with a large enough effect; inconclusive = small, poorly fitted or top-dose-only effect, or effect the other way; inactive = no such curve, though single readings can be large or run the other way.

target: Cytochrome P450 2C9 (Homo sapiens) (UniProt P11712); test: Cytochrome panel assay with activity outcomes; conditions: recombinant CYP, pro-luciferin dealkylation, luminescence, p450-cyp2c9; series mostly up to 57.1 µM; activity, negative = inhibition: at the top concentration
Sequence (P11712 whole entry, looked up): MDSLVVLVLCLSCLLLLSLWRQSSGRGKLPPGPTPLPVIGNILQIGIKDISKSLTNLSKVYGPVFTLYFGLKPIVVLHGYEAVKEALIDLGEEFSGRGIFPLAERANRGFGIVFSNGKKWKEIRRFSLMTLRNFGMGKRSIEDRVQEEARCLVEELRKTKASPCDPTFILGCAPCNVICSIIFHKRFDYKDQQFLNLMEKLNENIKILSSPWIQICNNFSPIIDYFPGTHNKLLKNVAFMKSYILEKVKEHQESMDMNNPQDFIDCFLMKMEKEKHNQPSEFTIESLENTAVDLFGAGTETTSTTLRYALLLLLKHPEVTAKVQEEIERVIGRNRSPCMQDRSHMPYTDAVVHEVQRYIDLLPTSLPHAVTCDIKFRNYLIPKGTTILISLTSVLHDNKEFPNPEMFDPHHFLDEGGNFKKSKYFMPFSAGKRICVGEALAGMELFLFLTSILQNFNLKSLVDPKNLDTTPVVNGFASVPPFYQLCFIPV
% is set by controls: 0 for no effect and ±100 for the full control effect.

How did the “activity, negative = inhibition” value turn out when CCOc1ccc(N2C(=O)CN=C2Nc2ccccc2Cl)cc1 was run?
The value was -15.4%.

COc1cc2cc3c(N)c(C(=O)Nc4sc(C)c(C)c4C#N)sc3nc2cc1OC was tested. Which “activity, negative = inhibition” value did it give?
The value was -13.7%.

With O=C(O)c1cc2c(cc1S(=O)(=O)O)[C@H]1[C@@H]([C@H]3[C@H]2[C@@]2(Cl)C(Cl)=C(Cl)[C@]3(Cl)C2(Cl)Cl)[C@]2(Cl)C(Cl)=C(Cl)[C@@]1(Cl)C2(Cl)Cl as the molecule, how does the activity, negative = inhibition read?
Its activity, negative = inhibition is -16.9% [at 11.4 µM].

How did the “activity, negative = inhibition” value turn out when COc1cc(OC)nc(NC(C)=O)n1 was run?
The value was -11%.

With O=C(c1cccc(F)c1)N1CCC[C@@]2(CCN(C(c3ccccc3)c3ccccc3)C2)C1 as the molecule, how does the “activity, negative = inhibition” value read?
Its value is 8.73%.

C[C@](N)(C(=O)O)c1ccc(-c2nn[nH]n2)cc1 was tested. Which “activity, negative = inhibition” value did it give?
Its value is -10.9%.

COCC(=O)N1CCC2(CCCN(C(=O)Nc3ccccc3)C2)CC1 was tested. Which “activity, negative = inhibition” value did it give?
The value was 0.7%.

CCOc1ccc(-n2c(=O)[nH]cc(C(=O)N3CCCc4ccccc43)c2=O)cc1 was tested. Which AC50 did it give?
Its AC50 is 12.6 µM (active).

CCC(C)OC(=O)C1=C(C)NC(=O)CC1c1ccccc1OC (stereo unspecified) was tested. Which AC50 did it give?
The AC50 was 7.08 µM (active).

How did the activity, negative = inhibition turn out when Cn1c(=O)c2c(ncn2CN2CCN(Cn3cnc4c3c(=O)n(C)c(=O)n4C)CC2)n(C)c1=O was run?
Its activity, negative = inhibition is 5.13% [at 11.4 µM].

O=c1c(Oc2ccccc2Br)c(C(F)(F)F)oc2c(CN3CCCC3)c(O)ccc12 was tested. Which “activity, negative = inhibition” value did it give?
Its value is -21.2%.

For Cc1sc(NC(=O)C(C)C)c(C(=O)Nc2ccccc2)c1C, which AC50 is on record?
Its AC50 is 12.6 µM (active).

With CCOc1ccc(/C(O)=C2\C(=O)C(=O)N(CCOCCO)C2c2ccccc2OC)cc1 (stereo unspecified) as the molecule, how does the “activity, negative = inhibition” value read?
Its value is -28.2%.

For Cc1cccc(C(=O)NNC(=O)C(=O)NC(C)(C)C)c1, which “activity, negative = inhibition” value is on record?
Its value is -6.6%.

With Cc1ccc(-c2ccc(/C=N/N3C(=O)C4C5C=CC(C6CC56)C4C3=O)o2)c([N+](=O)[O-])c1 (stereo unspecified) as the molecule, how does the AC50 read?
Its AC50 is 5.01 µM (active).

How did the “activity, negative = inhibition” value turn out when CCc1c2c(nc3cccc(SC)c13)COC2 was run?
The value was -23%.

With Cn1c(-c2sc(=S)n(-c3ccccc3)c2N)nc2ccccc21 as the molecule, how does the AC50 read?
Its AC50 is 2.51 µM (active).

How did the activity, negative = inhibition turn out when CC(C)N(CC(=O)O)CC(=O)O was run?
Its activity, negative = inhibition is -8.23% [at 11.4 µM].

With O=c1c(-c2cccs2)nc2cnc(Nc3ccccc3)nc2n1C[C@H]1CCCO1 as the molecule, how does the “activity, negative = inhibition” value read?
Its value is 2.81%.

For O=C(CSCc1ccccc1Cl)NNC(=O)c1ccccc1, which “activity, negative = inhibition” value is on record?
The value was -11.5%.

With CNC(=O)c1c(I)c(C(=O)NCC(=O)Nc2c(I)c(C(=O)O)c(I)c(C(=O)NCCO)c2I)c(I)c(N(C)C(C)=O)c1I as the molecule, how does the “activity, negative = inhibition” value read?
The value was -7.59% [at 25.6 µM].

How did the “activity, negative = inhibition” value turn out when Cc1ccccc1OCC(=O)NC(=S)Nc1ccc(Br)c(C)n1 was run?
Its value is -24.6%.

With CCOC(OCC)P(=O)(O)CCCNCc1ccc(Cl)c(Cl)c1 as the molecule, how does the “activity, negative = inhibition” value read?
Its value is 6.63%.

COc1ccc(NC(=O)N2CCCC3(CCN(S(=O)(=O)c4ccccc4)CC3)C2)cc1 was tested. Which AC50 did it give?
The AC50 was 20 µM (active).

Which “activity, negative = inhibition” value does the source give for Nc1cc(=O)[nH]c(N)n1 here?
Its value is 16.3%.

How did the AC50 turn out when CS(=O)(=O)c1ccc(-c2cc(Br)sc2-c2ccc(F)cc2)cc1 was run?
Its AC50 is 0.794 µM (active).

CCN1C(=O)c2cccc3c(NC(=O)c4cccc(N5C(=O)CCC5=O)c4)ccc1c23 was tested. Which “activity, negative = inhibition” value did it give?
Its value is -16.7%.

Which AC50 does the source give for CC(C)CN(Cc1c(O)ccc2c3c(c(=O)oc12)CCC3)CC(C)C here?
The AC50 was 28.2 µM (active).

For CN(N=O)c1ccc(/C=C\c2ccnc3ccccc23)cc1, which activity, negative = inhibition is on record?
The activity, negative = inhibition was -6.97% [at 11.4 µM].

Which “activity, negative = inhibition” value does the source give for CC(/C=C/c1ccccc1)=N/NC(=O)CNC(=O)c1ccc2c(c1)OCO2 here?
The value was -26%.

For Cc1cccc(NC(=S)NC(=O)c2cccs2)n1, which AC50 is on record?
The AC50 was 10 µM (active).

Cc1[nH]nc(Nc2ccccc2)c1[N+](=O)[O-] was tested. Which AC50 did it give?
Its AC50 is 20 µM (active).

COc1ccccc1-c1cc(-n2ccnc2)ncn1 was tested. Which activity, negative = inhibition did it give?
The activity, negative = inhibition was -8.14% [at 2.29 µM].

With Cc1ccc(C)n1C(Cc1ccccc1)C(=O)O (stereo unspecified) as the molecule, how does the AC50 read?
Its AC50 is 31.6 µM (active).

With COCC(=O)N1CCC2(CC1)CN(c1ccccn1)C2 as the molecule, how does the AC50 read?
Its AC50 is “inactive”.

C1CCN(CC[C@@H]2CCCCN2)CC1 was tested. Which activity, negative = inhibition did it give?
Its activity, negative = inhibition is 12.5% [at 11.4 µM].

O=c1c2ccccc2c(-c2ccccc2)nn1Cc1ccc(Cl)cc1 was tested. Which AC50 did it give?
Its AC50 is 8.91 µM (active).

Cc1cc(NC(=O)CSc2n[nH]c(-c3cccs3)n2)no1 was tested. Which AC50 did it give?
Its AC50 is 12.6 µM (active).

O=C(NCCCN1CCCCCC1)[C@@H](c1ccccc1)C1CCCCC1 was tested. Which “activity, negative = inhibition” value did it give?
Its value is 6.43%.

Which “activity, negative = inhibition” value does the source give for CC(=O)c1cccc(NC(=O)Oc2ccccc2)c1 here?
Its value is -21.4%.

Cc1ccc(N=Nc2ccc(N)cc2C)c(S(N)(=O)=O)c1 was tested. Which activity, negative = inhibition did it give?
Its activity, negative = inhibition is -8.16% [at 11.4 µM].

For CCCc1nnc(SCC(=O)N2CCCCC2)n1CCCOC, which “activity, negative = inhibition” value is on record?
The value was -3.43%.

Which “activity, negative = inhibition” value does the source give for CCC(=O)NC(=S)Nc1ccc(NC(=O)COc2ccc(Cl)cc2Cl)cc1 here?
Its value is -19%.

With CC(=O)c1[nH]c(C)c(C(C)=O)c1C as the molecule, how does the “activity, negative = inhibition” value read?
Its value is -32.9%.

With COc1ccc(N2C(=O)c3ccccc3NC2c2ccc(OC)c(CSc3ccccn3)c2)cc1 (stereo unspecified) as the molecule, how does the AC50 read?
The AC50 was 1.12 µM (active).

For Cc1cc(C)cc(-n2c(O)c(C=NC3CCS(=O)(=O)C3)c3ccccc3c2=O)c1 (stereo unspecified), which AC50 is on record?
Its AC50 is 4.47 µM (active).

How did the “activity, negative = inhibition” value turn out when CCn1c(SCC(=O)N2CCN(S(=O)(=O)c3ccccc3)CC2)nnc1-c1cccs1 was run?
Its value is -37.8%.

Which activity, negative = inhibition does the source give for C[N+]1(CCC(=O)c2ccco2)CC2CCC(CC2)C1 (stereo unspecified) here?
The activity, negative = inhibition was 6.14% [at 11.4 µM].

How did the AC50 turn out when Cc1ccc(-n2ccnc2SCC(=O)N(CC(C)C)C2CCS(=O)(=O)C2)c(C)c1 (stereo unspecified) was run?
The AC50 was 14.1 µM (active).

O=c1c(-c2cccc(F)c2)nc2cncnc2n1Cc1ccccc1Cl was tested. Which AC50 did it give?
Its AC50 is 7.94 µM (active).

How did the AC50 turn out when CN1CCc2cc3c(cc2[C@@H]1[C@@H]1C(=O)Oc2c1ccc1c2OCO1)OCO3 was run?
Its AC50 is 12.6 µM (active).

For ON(CCc1ccccn1)Cc1ccccc1, which activity, negative = inhibition is on record?
Its activity, negative = inhibition is -2.37% [at 11.4 µM].

For Cc1cccc(C)c1NC(=O)CCN1C(=O)C2C3CCC(C3)C2C1=O (stereo unspecified), which “activity, negative = inhibition” value is on record?
Its value is -43.2%.

With Cc1c(C(=O)NN2CCOCC2)nn(-c2ccc(Cl)cc2Cl)c1-c1ccc(I)cc1 as the molecule, how does the AC50 read?
Its AC50 is 6.31 µM (active).

With CNc1ccnc(-c2ccccc2C(F)(F)F)n1 as the molecule, how does the activity, negative = inhibition read?
Its activity, negative = inhibition is 1.23% [at 2.29 µM].

O=S(=O)(NCCNC/C=C\c1ccc(Br)cc1)c1cccc2cnccc12 was tested. Which “activity, negative = inhibition” value did it give?
The value was -8.85%.

Which AC50 does the source give for Cc1nc(SCC(=O)c2ccc(Cl)s2)c2oc3ccccc3c2n1 here?
Its AC50 is 0.447 µM (active).

COC(=O)C/C=C\[C@@H](C)[C@@H](/C=N\OC[C@@H](O)[C@H]1O[C@H]2OC(C)(C)O[C@H]2[C@@H]1O)OC was tested. Which activity, negative = inhibition did it give?
The activity, negative = inhibition was 8.96% [at 11.4 µM].

With Cc1ccccc1-c1ccc2ncnc(N3CCNCC3)c2c1 as the molecule, how does the activity, negative = inhibition read?
The activity, negative = inhibition was 4.82% [at 2.29 µM].

Which “activity, negative = inhibition” value does the source give for CCNc1ncc2nc(-c3ccc(F)cc3)c(=O)n(CCOC)c2n1 here?
Its value is -4.26%.

With Cc1ccc(CSC(N)=Nc2ccccc2)cc1C as the molecule, how does the activity, negative = inhibition read?
Its activity, negative = inhibition is 7.44% [at 11.4 µM].
